Six1-Eya2 blk – inhibitors of human Six1/Eya2 interaction; AlphaScreen GST-Six1/His-Eya2 binding, biochemical; stronger effect = lower value; activity change, % (test concentration not listed); hit rate 0.56% among 360,000; AID 651725
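AlphaScreen luminescence read after one hour at 37 °C in darkness. Pin-transferred compounds met GST-Six1 and His-Eya2 protein (5X stock 250 nM/500 nM) plus glutathione donor and Ni-chelate acceptor beads (5X, 50 ug/mL).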
PI4K2A inh – inhibitors of human PI4K2A. Q9BTU6. purified PI4K2A, ADP-Glo luminescence, 1 h; stronger effect = lower value. activity change, negative = inhibition, % at 76.9 µM. hit rate 0.13% among 420,000. AID 1346378; in the data active means activity change below about -50%; inconclusive means mostly about -30% to -49%;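 further: -100% = wells without enzyme as full effect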
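PI4K2A activity was measured by ADP-Glo luminescence: enzyme (4 ug/mL stock) and phosphatidylinositol (1.2 mM stock) in Tris pH 7.5/MgCl2/EGTA/Triton X-100 buffer were reacted with ATP (300 microM stock) for one hour at ambient temperature.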
PI5P4Ka inh – blocks human PI5P4K alpha kinase activity; AID 652105; max response, %; P48426; hit rate 1.2% among 330,000; PI5P4Kalpha enzyme, ADP-Glo luminescence, 60 min; stronger effect = lower value; active means max response of -50% or lower; inconclusive means between -30% and -50%; inactive means -30% or higher; further: value at the top dose of about 77 µM
Target sequence (P48426 whole entry, looked up): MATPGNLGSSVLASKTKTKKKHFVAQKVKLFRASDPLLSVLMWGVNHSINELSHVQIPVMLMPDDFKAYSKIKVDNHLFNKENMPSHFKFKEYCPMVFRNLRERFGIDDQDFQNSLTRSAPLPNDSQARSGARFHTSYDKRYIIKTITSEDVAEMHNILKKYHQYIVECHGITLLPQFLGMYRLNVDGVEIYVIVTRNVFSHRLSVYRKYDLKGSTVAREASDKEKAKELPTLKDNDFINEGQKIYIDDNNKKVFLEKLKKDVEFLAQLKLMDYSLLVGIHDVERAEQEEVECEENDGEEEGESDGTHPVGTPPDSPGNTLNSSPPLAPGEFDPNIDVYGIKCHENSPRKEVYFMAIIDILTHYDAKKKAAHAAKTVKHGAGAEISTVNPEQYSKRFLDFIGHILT
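Enzyme plus substrate dispensed, test compounds pinned in, then ATP (5 microM final) added. After 60 min at RT, ADP-Glo reagent 1 for 45 min and reagent 2 for 30 min preceded luminescence imaging.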
CtBP-E1A inh – blocks the CtBP interaction with E1A; activity change, % (concentration not given with the values); hit rate 0.49% among 340,000; AlphaScreen GST-E1A/His-CtBP binding, 1536-well; stronger effect = lower value
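Homogeneous bead-based format: GST-tagged E1A captured on glutathione donor beads, His-tagged CtBP on nickel acceptor beads; compounds precede bead addition by 2 h at 37 °C.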
Akt phos inh – blocks phosphorylation of Akt | Neuro2A IGF-stimulated pAkt S473 HTRF, 20 min; stronger effect = lower value | activity change, % for hits at 50 µM | AID 651550 | hit rate 0.32% among 360,000; in the data active means activity change below about -80%; inconclusive means mostly about -51% to -80%
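Single-point screen (50 µM final compound) in Neuro2A cells stimulated 20 min with 6 nM IGF at 37 deg C. After lysis, Ser473-phosphorylated Akt read by HTRF (ex 330 nm, em 615/665 nm) as the 665/615 ratio.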
An asterisk follows results filed as active; i = inactive; ? = inconclusive; . = no result given. Rows were chosen to be rich in hits. Some 1.8% of all compounds tested hit in one or more screens of this group. Unless noted, no stated cut-off is given here; in the data, active means activity change below about -65%; inconclusive means mostly about -30% to -63%; inactive means weaker than that. Unless noted, on the % scale 0 is the no-effect control and ±100 the full control effect.

SMILES | Six1-Eya2 blk | PI4K2A inh | PI5P4Ka inh | CtBP-E1A inh | Akt phos inh
CC(=NCCC1=CCCCC1)c1c(O)[nH]c(=O)[nH]c1=O | 2 | 12 | -9 | 5 | -121%*
Cn1c(O)c(C=NC2CCCCC2)c(=O)[nH]c1=S | -8 | 0 | 0 | 4 | i
O=C1NC(=O)N(Cc2ccccc2)C(=O)/C1=C/c1cnc(-c2ccccc2)nc1 | -1 | -14 | -73* | 3 | i
C=CCn1c(O)c(C=Nc2c(C)n(C)n(-c3ccccc3)c2=O)c(=O)[nH]c1=O | 2 | -3 | -7 | . | i
COC(=O)C1=C(c2cccc(OCc3ccccc3)c2)C[C@@H]2CC[C@H]1N2C(=O)NCc1ccc(Cl)cc1 | 2 | 0 | 3 | 0 | i
COc1ccc(C2CC(c3c(O)n(CCc4ccccc4)c(=O)[nH]c3=O)=NN2)cc1OC (stereo unspecified) | -68* | -6 | ? | -26 | i
COC[C@H]1OC(=O)c2coc3c2[C@@]1(C)C1=C(C3=O)[C@@H]2CCC(=O)[C@@]2(C)C[C@H]1OC(C)=O | -4 | -18 | ? | -3 | i
CCc1ccc(N2C(=O)NC(=O)/C(=C\c3cc(C)n(-c4cc(C(=O)O)cc(C(=O)O)c4)c3C)C2=O)cc1 | -8 | -12 | -64* | 1 | i
Cc1c(N=Nc2c(O)[nH]c(=O)[nH]c2=O)c(=O)n(-c2ccccc2)n1C | -91* | -2 | 0 | . | i
CCN(CC)C(=O)N[C@H]1C[C@@H]2c3cccc4[nH]cc(c34)C[C@H]2N(C)C1 | -8 | -22 | -75* | -6 | i
Cc1ccc(OCC(=O)Nc2ccc(Cl)cc2C(=O)c2ccccc2)cc1C | . | -10 | . | . | .
COc1ccc(C=O)cc1O | -3 | 4 | 1 | 4 | i
CCn1c(O)c(C=NCc2ccccc2)c(=O)[nH]c1=S | 16 | -1 | 2 | -2 | i
CCOc1cc(C=C2C(=O)NC(=O)NC2=O)ccc1OS(=O)(=O)c1ccccc1 | 11 | ? | -63* | 1 | i
O=C(O)c1ccc(N=Cc2c(O)n(Cc3ccc(F)cc3)c(=O)[nH]c2=O)cc1 | 10 | 4 | -17 | 7 | i
C/C(=N\NC(=O)c1ccccc1)c1c(O)n(C2CCCCC2)c(=O)[nH]c1=O | -2 | -3 | -51* | . | .
C/C(=N\NC(=O)c1ccccc1O)c1c(O)n(C2CCCCC2)c(=O)[nH]c1=O | 0 | -1 | -10 | . | i
Cc1cc(C=C2C(=O)NC(=O)NC2=O)c(C)n1-c1cccnc1 | -4 | -7 | -58* | -2 | i
CCOC(=O)c1ccc(N=C(CC)c2c(O)n(C)c(=O)n(C)c2=O)cc1 | 15 | -5 | 3 | 12 | i
Fc1ccccc1CN1Cc2ccccc2-n2nncc2C1 | 4 | 6 | -2 | 0 | i
COc1ccc(CCn2c(O)c(C=NCc3cccnc3)c(=O)[nH]c2=O)cc1OC | -1 | 0 | -15 | 3 | i
C=CCn1c(O)c(/C=N/NC(=O)c2ccncc2)c(=O)[nH]c1=O | ? | -1 | -50* | -20 | i
C/C(=N\NC(=O)c1ccccc1O)c1c(O)n(Cc2ccccc2)c(=O)[nH]c1=O | -22 | 0 | -71* | 1 | i
O=C(Cn1cc(C(=O)c2ccccc2)c2ccccc21)NCc1ccco1 | -3 | -9 | -1 | -6 | i
C[N+]1(C)[C@@H]2CC[C@H]1CC(OC(=O)[C@@H](CO)c1ccccc1)C2 (stereo partly specified) | -1 | 2 | -58* | . | i
SMILES | Six1-Eya2 blk | PI4K2A inh | PI5P4Ka inh | CtBP-E1A inh | Akt phos inh
CNc1ccc2nc3ccccc3[n+](C)c2c1 | -75* | ? | 4 | . | i
O=C1NC(=O)N(Cc2ccccc2Cl)C(=O)/C1=C/c1cccs1 | -2 | -19 | ? | . | i
COc1ccc(CCn2c(O)c(/C=N/NC(=O)c3ccncc3)c(=O)[nH]c2=O)cc1OC | ? | -2 | -82* | ? | i
O=C1NC(=S)N(c2ccc(F)cc2)C(=O)/C1=C\c1ccoc1 | -72* | ? | -87* | -9 | i
CCCCn1c(O)c(/C=N/NC(=O)c2ccncc2)c(=O)[nH]c1=S | -85* | 0 | ? | -29 | i
COCCCn1c(N)c(C(=O)OCCOC)c2nc3ccccc3nc21 | -10 | -7 | 5 | -8 | i
CC[C@H](C)/C=C(C)/C=C/C1=CC2=C(Cl)C(=O)[C@@](C)(OC(C)=O)C(=O)C2=CO1 | -22 | ? | -87* | 3 | i
Cc1ccccc1-n1c(O)c(/C=N/Nc2nc3c(c(=O)n(C)c(=O)n3C)n2C)c(=O)[nH]c1=S | -68* | -9 | -27 | -78* | i
COc1ccc(CCn2c(O)c(C=Nc3ccc(F)cc3)c(=O)[nH]c2=O)cc1OC | -5 | -1 | -10 | . | i
CCOC(=O)[C@]1(C#N)[C@@H]2C=CC(C(C)=O)=CN2[C@@H](C(N)=O)[C@@H]1c1ccsc1 | -11 | 1 | -5 | 6 | -106%*
C[N+]1(C)C2CC[C@H]1CC(OC(=O)C(CO)c1ccccc1)C2 (stereo partly specified) | 5 | -6 | 1 | 0 | i
O=c1[nH]c(O)c(N=Nc2cc([N+](=O)[O-])ccc2O)c(=O)[nH]1 | -78* | -15 | ? | ? | i
CN(C)C1C(=O)C(C(N)=O)=C(O)C2(O)C(=O)C3=C(O)c4c(O)cccc4C(C)(O)C3C(O)C12 (stereo unspecified) | ? | -17 | -54* | -68* | i
COc1ccc(Cc2c(O)[nH]c(=S)[nH]c2=O)cc1 | 3 | 0 | -56* | -19 | i
CC(=NCCN1CCCCC1)c1c(O)n(Cc2ccccc2)c(=O)[nH]c1=O | -1 | 5 | . | 4 | i
CSc1ncc(/C=C2/C(=O)NC(=O)N(c3ccc(C(C)C)cc3)C2=O)cn1 | 4 | -8 | ? | 2 | i
Cc1cc(/C=C2/C(=O)NC(=O)N(c3ccccc3)C2=O)c(C)n1-c1ccc(F)cc1 | 2 | -3 | -7 | 13 | i
C[n+]1c2ccccc2nc2ccc(NCCO)cc21 | -73* | ? | -24 | -70* | i
O=C1NC(=O)N(Cc2ccc(F)cc2)C(=O)/C1=C\c1ccoc1 | -2 | -14 | -93* | 5 | i
CN(C)c1ccc(/C=C2\C(=O)NC(=O)N(Cc3ccc(F)cc3)C2=O)cc1 | 10 | -1 | -22 | 6 | i
O=C(N/N=C/c1c(O)n(Cc2ccccc2)c(=O)[nH]c1=O)c1ccncc1 | -72* | -4 | -56* | ? | i
Cc1ccc2nc(-c3ccncc3)cc(C(=O)N3CCC4(CC3)OCCO4)c2c1 | 16 | 4 | -6 | 1 | i
CSc1ncc(/C=C2/C(=O)NC(=O)N(C)C2=O)cn1 | 9 | -7 | ? | 2 | i
CCCCN1C(=O)NC(=O)/C(=C/c2cnc(SC)nc2)C1=O | 3 | -25 | -85* | 3 | i
